Data reported in PubChem BioAssay AID1159580 (chemical genetic matrix, 2015).
Where “and” joins values, the source holds several entries; their conditions need not be identical. Equal values may be shown once. The campaign covered roughly 5,500 compounds. About 2,000 (36%) were called active. Inconclusive results (about 18%) are left out. Cut-off read from the data, not from the text of the source: active = normalized growth mostly below about 0.91 (no sharp cut-off); inconclusive = no clear call, values can overlap the other calls; inactive = mostly above about 0.92. The list shows a part of the results.

Test: chemical genetic growth profiling, strain panel (AID 1159580);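 note: tested at 20 µM; growth read once vehicle control cultures reached saturation at 30 °C; 1 = growth at the plate median or of vehicle wells; lower values mean less growth of the strain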
Conditions: S. cerevisiae deletion strains, growth OD

Measured: normalized growth

CC1(C)O[C@H]2CC(=O)OC[C@]23[C@H]2CC[C@@]4(C)[C@H](c5ccoc5)OC(=O)[C@H]5O[C@]54[C@]2(C)C(=O)C[C@@H]13
inactive: locus YAL013W, strain DEP1, active compounds read low 1.02 | locus YAL021C, strain ccr4, active compounds read low 0.982 | locus YAL026C, strain drs2, active compounds read low 0.99 | locus YAL030W, strain snc1, active compounds read low 0.98 | locus YBL061C, strain skt5, active compounds read low 0.987 | locus YBR009C, strain hhf1, active compounds read low 0.968 | locus YBR023C, strain chs3, active compounds read low 0.995 | locus YBR171W, strain sec66, active compounds read low 0.964 | locus YBR229C, strain ROT2, active compounds read low 1.01 | locus YBR231C, strain swc5, active compounds read low 1 | locus YBR279W, strain paf1, active compounds read low 0.992 | locus YCL011C, strain gbp2, active compounds read low 0.98 | locus YCL016C, strain dcc1, active compounds read low 0.99 | locus YCL029C, strain bik1, active compounds read low 0.976 | locus YCL061C, strain MRC1, active compounds read low 0.974 | locus YCL069W, strain vba3, active compounds read low 0.969 | locus YCR088W, strain abp1, active compounds read low 0.984 | locus YDL005C, strain med2, active compounds read low 0.962 | locus YDL035C, strain GPR1, active compounds read low 1.02 | locus YDL040C, strain nat1, active compounds read low 0.984 | locus YDL074C, strain BRE1, active compounds read low 0.992 | locus YDL101C, strain DUN1, active compounds read low 0.985 | locus YDL134C, strain PPH21, active compounds read low 1.01 | locus YDL185W, strain tfp1, active compounds read low 0.962 | locus YDL192W, strain arf1, active compounds read low 0.988 | locus YDR001C, strain nth1, active compounds read low 0.984 | locus YDR069C, strain doa4, active compounds read low 0.989 | locus YDR101C, strain arx1, active compounds read low 0.998 | locus YDR137W, strain rgp1, active compounds read low 1.01 | locus YDR150W, strain NUM1, active compounds read low 0.994 | locus YDR159W, strain sac3, active compounds read low 0.99 | locus YDR162C, strain NBP2, active compounds read low 1.02 | locus YDR195W, strain ref2 0.967 | locus YDR297W, strain sur2, active compounds read low 1.01 | locus YDR318W, strain mcm21, active compounds read low 0.994 | locus YDR334W, strain swr1, active compounds read low 0.958 | locus YDR335W, strain msn5, active compounds read low 0.986 | locus YDR388W, active compounds read low 1.01 | locus YDR392W, strain spt3, active compounds read low 0.986 | locus YDR502C, strain sam2, active compounds read low 0.99 | locus YEL003W, strain gim4, active compounds read low 0.981 | locus YEL037C, strain rad23, active compounds read low 0.971 | locus YEL061C, strain CIN8 (second series), active compounds read low 0.991 | locus YEL061C, strain CIN8, active compounds read low 1 | locus YER015W, strain faa2, active compounds read low 0.989 | locus YER016W, strain bim1, active compounds read low 0.98 | locus YER110C, active compounds read low 0.975 | locus YER111C, strain swi4, active compounds read low 0.95 | locus YER155C, strain BEM2 (second series), active compounds read low 0.952 | locus YER155C, strain BEM2, active compounds read low 0.995 | locus YER167W, strain BCK2, active compounds read low 1 | locus YFR010W, strain ubp6, active compounds read low 0.986 | locus YGL078C, strain dbp3, active compounds read low 0.985 | locus YGL086W, strain mad1, active compounds read low 0.993 | locus YGL167C, strain pmr1, active compounds read low 0.975 | locus YGL173C, strain kem1, active compounds read low 0.982 | locus YGL227W, strain vid30, active compounds read low 0.987 | locus YGL240W, strain doc1, active compounds read low 0.962 | locus YGL248W, strain PDE1, active compounds read low 1.02 | locus YGL253W, strain hxk2, active compounds read low 1.01 | locus YGR135W, strain pre9, active compounds read low 1 | locus YGR229C, strain SMI1, active compounds read low 1.04 | locus YGR252W, strain gcn5, active compounds read low 1.07 | locus YHR013C, strain ard1, active compounds read low 0.95 | locus YHR027C, strain rpn1, active compounds read low 0.993 | locus YHR030C, strain SLT2, active compounds read low 1 and 1.01 | locus YHR079C, strain IRE1 (second series), active compounds read low 0.98 | locus YHR079C, strain IRE1, active compounds read low 1.03 | locus YHR094C, strain hxt1, active compounds read low 0.984 | locus YHR129C, strain ARP1, active compounds read low 1 | locus YHR142W, strain chs7, active compounds read low 0.973 | locus YHR200W, strain rpn10, active compounds read low 0.987 | locus YIL066C, strain RNR3, active compounds read low 1.02 | locus YIL073C, strain SPO22, active compounds read low 0.932 | locus YIL125W, strain kgd1, active compounds read low 0.997 | locus YIR030C, strain dcg1, active compounds read low 0.984 | locus YJL092W, strain hpr5, active compounds read low 0.962 | locus YJL095W, strain BCK1 (second series), active compounds read low 0.966 | locus YJL095W, strain BCK1, active compounds read low 0.985 and 1.03 | locus YJL115W, strain asf1, active compounds read low 0.95 | locus YJL129C, strain trk1, active compounds read low 0.973 | locus YJL134W, strain LCB3, active compounds read low 1 | locus YJL154C, strain vps35, active compounds read low 0.975 | locus YJL164C, strain tpk1, active compounds read low 0.986 | locus YJL166W, strain qcr8, active compounds read low 0.979 | locus YJL168C, strain set2, active compounds read low 0.989 | locus YJL187C, strain SWE1 (second series), active compounds read low 0.996 | locus YJL187C, strain SWE1, active compounds read low 0.967 | locus YJR043C, strain POL32, active compounds read low 1.05 | locus YJR066W, strain TOR1, active compounds read low 0.946 | locus YJR075W, strain HOC1, active compounds read low 0.989 | locus YKL009W, strain mrt4, active compounds read low 0.963 | locus YKL068W, active compounds read low 0.987 | locus YKL085W, strain MDH1 (second series), active compounds read low 0.992 | locus YKL085W, strain MDH1, active compounds read low 0.992 | locus YKL160W, strain elf1, active compounds read low 1 | locus YKR001C, strain vps1, active compounds read low 0.985 | locus YKR026C, strain gcn3, active compounds read low 0.998 | locus YKR091W, strain srl3, active compounds read low 0.98 | locus YLL001W, strain dnm1, active compounds read low 0.959 | locus YLL026W, active compounds read low 0.988 | locus YLL041C, strain sdh2, active compounds read low 0.97 | locus YLR027C, strain aat2, active compounds read low 0.965 | locus YLR039C, strain RIC1, active compounds read low 1.01 | locus YLR058C, strain SHM2, active compounds read low 1 | locus YLR102C, strain apc9, active compounds read low 0.983 | locus YLR113W, strain HOG1, active compounds read low 1.04 | locus YLR221C, strain rsa3, active compounds read low 1 | locus YLR258W, strain gsy2, active compounds read low 0.996 | locus YLR262C, strain YPT6 (second series), active compounds read low 1.01 | locus YLR262C, strain YPT6, active compounds read low 1 | locus YLR268W, strain sec22, active compounds read low 0.961 | locus YLR320W, strain mms22, active compounds read low 0.992 | locus YLR330W, strain CHS5, active compounds read low 0.998 | locus YLR342W, strain FKS1 (second series), active compounds read low 1.07 | locus YLR342W, strain FKS1, active compounds read low 0.975 | locus YLR357W, strain rsc2, active compounds read low 0.99 | locus YLR370C, strain arc18, active compounds read low 0.97 | locus YLR371W, strain rom2, active compounds read low 0.98 | locus YLR384C, strain iki3, active compounds read low 0.999 | locus YLR418C, strain cdc73, active compounds read low 0.994 | locus YML016C, strain PPZ1, active compounds read low 1.01 | locus YML032C, strain rad52, active compounds read low 1.01 | locus YML120C, strain ndi1, active compounds read low 0.969 | locus YML124C, strain tub3, active compounds read low 0.99 | locus YMR058W, strain fet3, active compounds read low 0.974 | locus YMR078C, strain ctf18, active compounds read low 0.982 | locus YMR125W, strain sto1, active compounds read low 0.985 | locus YMR129W, active compounds read low 0.99 | locus YMR205C, strain PFK2, active compounds read low 1.01 | locus YMR223W, strain ubp8, active compounds read low 0.994 | locus YMR231W, strain pep5, active compounds read low 0.981 | locus YMR263W, strain SAP30, active compounds read low 0.985 | locus YMR307W, strain GAS1, active compounds read low 1.04 | locus YNL067W, strain RPL9B, active compounds read low 0.961 | locus YNL071W, strain lat1, active compounds read low 0.995 | locus YNL128W, strain TEP1, active compounds read low 0.993 | locus YNL153C, strain GIM3, active compounds read low 0.994 | locus YNL183C, strain NPR1, active compounds read low 0.934 | locus YNL209W, strain ssb2, active compounds read low 0.979 | locus YNL233W, strain BNI4, active compounds read low 0.997 | locus YNL248C, strain rpa49, active compounds read low 0.979 | locus YNL250W, strain rad50, active compounds read low 0.932 | locus YNL271C, strain bni1, active compounds read low 0.987 | locus YNL298W, strain CLA4, active compounds read low 1 | locus YNL307C, strain MCK1, active compounds read low 0.983 | locus YNL322C, strain KRE1 (second series), active compounds read low 0.959 | locus YNL322C, strain KRE1, active compounds read low 0.997 | locus YNR049C, strain mso1, active compounds read low 0.956 | locus YNR052C, strain pop2, active compounds read low 0.994 | locus YOL006C, strain TOP1, active compounds read low 0.922 | locus YOL012C, strain htz1 0.665 | locus YOL147C, strain pex11, active compounds read low 0.998 | locus YOR001W, strain rrp6, active compounds read low 0.995 | locus YOR061W, strain CKA2, active compounds read low 1.01 | locus YOR069W, strain VPS5, active compounds read low 1 | locus YOR070C, strain gyp1, active compounds read low 0.992 | locus YOR080W, strain dia2, active compounds read low 0.961 | locus YOR083W, strain WHI5, active compounds read low 0.975 | locus YOR106W, strain vam3, active compounds read low 1.01 | locus YOR136W, strain idh2, active compounds read low 0.985 | locus YOR144C, strain elg1, active compounds read low 1.01 | locus YOR184W, strain ser1, active compounds read low 0.988 | locus YOR231W, strain MKK1, active compounds read low 1.04 | locus YOR265W, strain rbl2, active compounds read low 0.984 | locus YOR270C, strain vph1, active compounds read low 0.988 | locus YOR290C, strain snf2, active compounds read low 0.973 | locus YOR316C, strain cot1, active compounds read low 0.992 | locus YPL051W, strain arl3, active compounds read low 0.986 | locus YPL078C, strain atp4, active compounds read low 0.97 | locus YPL106C, strain sse1, active compounds read low 0.939 | locus YPL240C, strain hsp82, active compounds read low 0.992 | locus YPL256C, strain CLN2, active compounds read low 1.01 | locus YPR119W, strain clb2, active compounds read low 0.994 | locus YPR141C, strain kar3, active compounds read low 0.991 | locus YPR163C, strain tif3, active compounds read low 1 | locus YPR167C, strain met16, active compounds read low 0.989 | strain wtn01, active compounds read low 0.974
active: locus YBR021W, strain FUR4, active compounds read low 1.21 [resistant]
